Data reported in PubChem BioAssay (EPA / NIEHS).
Results filed as inconclusive are left out. Activity calls are given as the source filed them. The calls were made as follows: active = hit-call score of the fitted dose curve at least 0.9, where 1 is the maximum; inconclusive = response in the unintended direction; inactive = score below 0.9.

What follows are compounds tested against Tyrosine-protein phosphatase non-receptor type 11 (Homo sapiens) (UniProt Q06124) (assay: NVS_ENZ_hPTPN11: NovaScreen (NVS) Enzymatic Assay for human Protein Tyrosine Phosphatase Non-receptor Type 11 (PTPN11) (AID 2283202)).
Method: NVS_ENZ_hPTPN11 is a biochemical, single-readout assay that uses extracted gene-proteins in a cell-free assay. Measurements were taken 0.5 hour after chemical dosing in a 384-well plate.NVS_ENZ_hPTPN11 is one of one assay component(s) measured or calculated from the NVS_ENZ_hPTPN11 assay. It is designed to make measurements of enzyme activity, a form of enzyme reporter, as detected with fluorescence intensity signals by Fluorescence and electrophoretic mobility shift technology.Data from the assay component NVS_ENZ_hPTPN11 was analyzed into 1 assay endpoint. This assay endpoint, NVS_ENZ_hPTPN11, was analyzed in the positive analysis fitting direction relative to DMSO as the negative control and baseline of activity. Using a type of enzyme reporter, loss-of-signal activity can be used to understand changes in the enzymatic activity as they relate to the gene PTPN11. Furthermore, this assay endpoint can be referred to as a primary readout, because this assay has produced multiple assay endpoints where this one serves a enzymatic activity function. To generalize the intended target to other relatable targets, this assay endpoint is annotated to the phosphatase intended target family, where the subfamily is non-receptor tyrosine phosphatase.
Binding assays used specific radioligands (tritiated, iodinated) with non-radioactive competitive displacement ligands in agonist or antagonist protocols (as indicated) and various reference compounds and inhibitors to titrate specific binding to receptors and transporters. Most enzyme assays (CYPs, kinases, phosphatases, proteases, HDACs) used recombinant protein and specific substrates (fluorescence mostly, some colorimetric and radioactive) and inhibitors, followed by a biochemical separation of substrate and product. All assays for the biochemical HTS were initially run in duplicate at a single concentration (10 uM for CYP450 assays and 25 uM for all others). Assay-chemical combinations meeting a pre-defined threshold (e.g., 30% inhibition and other criteria defined below) were then run in singleton concentration-response format with maximum concentration of 20 uM for CYPs and 50 uM for all others. Each assay was run with positive and negative controls, and concurrent controls on every plate. The follow-up (secondary) screen tested active chemical-pairs in concentration series, as well as a few additional assays not tested in the primary screen, some selected negative inactives, and several cases re-run in the concentration series for confirmatory purposes.

Structure (SMILES) | outcome
CCOC(=O)C(C)(C)Oc1ccc(Cl)cc1 | inactive
Cc1ccc2ncccc2c1 | inactive
CCc1c(C(=O)NN2CCCCC2)nn(-c2ccc(Cl)cc2Cl)c1-c1ccc(Br)cc1 | inactive
NCCO | inactive

The compounds below were run against Tyrosine-protein phosphatase non-receptor type 12 (Homo sapiens) (UniProt Q05209) (assay: NVS_ENZ_hPTPN12: NovaScreen (NVS) Enzymatic Assay for human Protein Tyrosine Phosphatase Non-receptor Type 12 (PTPN12) (AID 2283204)).
Summary of the method: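 Single-concentration duplicates (25 uM) preceded singleton concentration-response up to 50 uM for chemicals passing threshold. Cell-free recombinant PTPN12 activity was read 1.33 h after dosing via fluorescence after mobility-shift separation; loss of signal versus DMSO.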

Tyrosine-protein phosphatase non-receptor type 12 (Homo sapiens), sequence (Q05209 whole entry, looked up): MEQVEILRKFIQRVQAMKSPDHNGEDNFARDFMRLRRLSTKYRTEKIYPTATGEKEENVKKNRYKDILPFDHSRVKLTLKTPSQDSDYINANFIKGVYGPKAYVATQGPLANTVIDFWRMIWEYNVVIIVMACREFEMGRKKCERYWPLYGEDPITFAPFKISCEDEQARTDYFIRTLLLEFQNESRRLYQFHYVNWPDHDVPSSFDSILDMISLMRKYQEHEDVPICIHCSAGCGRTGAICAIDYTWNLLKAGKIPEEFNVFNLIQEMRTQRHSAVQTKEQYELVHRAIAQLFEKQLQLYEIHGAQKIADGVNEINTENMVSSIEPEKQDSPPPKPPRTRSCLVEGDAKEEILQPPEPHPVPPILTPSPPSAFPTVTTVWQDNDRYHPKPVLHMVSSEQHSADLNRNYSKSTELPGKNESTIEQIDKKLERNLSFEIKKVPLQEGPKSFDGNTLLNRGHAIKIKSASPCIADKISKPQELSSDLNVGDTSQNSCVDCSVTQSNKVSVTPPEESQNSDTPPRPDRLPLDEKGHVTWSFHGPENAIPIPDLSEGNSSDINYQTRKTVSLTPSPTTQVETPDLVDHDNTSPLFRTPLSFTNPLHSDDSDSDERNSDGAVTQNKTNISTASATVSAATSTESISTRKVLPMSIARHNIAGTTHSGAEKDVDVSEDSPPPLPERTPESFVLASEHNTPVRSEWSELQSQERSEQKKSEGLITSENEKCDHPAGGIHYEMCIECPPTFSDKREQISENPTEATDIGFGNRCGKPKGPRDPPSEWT

Structure (SMILES) | outcome
CCOC(=O)C(C)(C)Oc1ccc(Cl)cc1 | inactive
CCc1c(C(=O)NN2CCCCC2)nn(-c2ccc(Cl)cc2Cl)c1-c1ccc(Br)cc1 | inactive
NCCO | inactive
Cc1nc(-c2ccc3c(c2)CCN(CCC2CCC(NC(=O)/C=C/c4ccc(F)cc4)CC2)CC3)no1 (configuration not stated) | inactive
FC(F)(F)C(F)(F)C(F)(F)C(F)(F)C(F)(F)C(F)(F)CCI | inactive

What follows are compounds tested against Tyrosine-protein phosphatase non-receptor type 13 (Homo sapiens) (UniProt Q12923) (assay: NVS_ENZ_hPTPN13: NovaScreen (NVS) Enzymatic Assay for human Protein Tyrosine Phosphatase Non-receptor Type 13 (PTPN13) (AID 2283205)).
Summary of the method: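 Cell-free assay of recombinant human PTPN13 with a fluorescent substrate, product separated by electrophoretic mobility shift and read 0.5 h after dosing. Primary screen at 25 uM in duplicate, then concentration-response up to 50 uM. Loss of signal fitted against DMSO.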

Tyrosine-protein phosphatase non-receptor type 13 (Homo sapiens), sequence (Q12923 whole entry, looked up): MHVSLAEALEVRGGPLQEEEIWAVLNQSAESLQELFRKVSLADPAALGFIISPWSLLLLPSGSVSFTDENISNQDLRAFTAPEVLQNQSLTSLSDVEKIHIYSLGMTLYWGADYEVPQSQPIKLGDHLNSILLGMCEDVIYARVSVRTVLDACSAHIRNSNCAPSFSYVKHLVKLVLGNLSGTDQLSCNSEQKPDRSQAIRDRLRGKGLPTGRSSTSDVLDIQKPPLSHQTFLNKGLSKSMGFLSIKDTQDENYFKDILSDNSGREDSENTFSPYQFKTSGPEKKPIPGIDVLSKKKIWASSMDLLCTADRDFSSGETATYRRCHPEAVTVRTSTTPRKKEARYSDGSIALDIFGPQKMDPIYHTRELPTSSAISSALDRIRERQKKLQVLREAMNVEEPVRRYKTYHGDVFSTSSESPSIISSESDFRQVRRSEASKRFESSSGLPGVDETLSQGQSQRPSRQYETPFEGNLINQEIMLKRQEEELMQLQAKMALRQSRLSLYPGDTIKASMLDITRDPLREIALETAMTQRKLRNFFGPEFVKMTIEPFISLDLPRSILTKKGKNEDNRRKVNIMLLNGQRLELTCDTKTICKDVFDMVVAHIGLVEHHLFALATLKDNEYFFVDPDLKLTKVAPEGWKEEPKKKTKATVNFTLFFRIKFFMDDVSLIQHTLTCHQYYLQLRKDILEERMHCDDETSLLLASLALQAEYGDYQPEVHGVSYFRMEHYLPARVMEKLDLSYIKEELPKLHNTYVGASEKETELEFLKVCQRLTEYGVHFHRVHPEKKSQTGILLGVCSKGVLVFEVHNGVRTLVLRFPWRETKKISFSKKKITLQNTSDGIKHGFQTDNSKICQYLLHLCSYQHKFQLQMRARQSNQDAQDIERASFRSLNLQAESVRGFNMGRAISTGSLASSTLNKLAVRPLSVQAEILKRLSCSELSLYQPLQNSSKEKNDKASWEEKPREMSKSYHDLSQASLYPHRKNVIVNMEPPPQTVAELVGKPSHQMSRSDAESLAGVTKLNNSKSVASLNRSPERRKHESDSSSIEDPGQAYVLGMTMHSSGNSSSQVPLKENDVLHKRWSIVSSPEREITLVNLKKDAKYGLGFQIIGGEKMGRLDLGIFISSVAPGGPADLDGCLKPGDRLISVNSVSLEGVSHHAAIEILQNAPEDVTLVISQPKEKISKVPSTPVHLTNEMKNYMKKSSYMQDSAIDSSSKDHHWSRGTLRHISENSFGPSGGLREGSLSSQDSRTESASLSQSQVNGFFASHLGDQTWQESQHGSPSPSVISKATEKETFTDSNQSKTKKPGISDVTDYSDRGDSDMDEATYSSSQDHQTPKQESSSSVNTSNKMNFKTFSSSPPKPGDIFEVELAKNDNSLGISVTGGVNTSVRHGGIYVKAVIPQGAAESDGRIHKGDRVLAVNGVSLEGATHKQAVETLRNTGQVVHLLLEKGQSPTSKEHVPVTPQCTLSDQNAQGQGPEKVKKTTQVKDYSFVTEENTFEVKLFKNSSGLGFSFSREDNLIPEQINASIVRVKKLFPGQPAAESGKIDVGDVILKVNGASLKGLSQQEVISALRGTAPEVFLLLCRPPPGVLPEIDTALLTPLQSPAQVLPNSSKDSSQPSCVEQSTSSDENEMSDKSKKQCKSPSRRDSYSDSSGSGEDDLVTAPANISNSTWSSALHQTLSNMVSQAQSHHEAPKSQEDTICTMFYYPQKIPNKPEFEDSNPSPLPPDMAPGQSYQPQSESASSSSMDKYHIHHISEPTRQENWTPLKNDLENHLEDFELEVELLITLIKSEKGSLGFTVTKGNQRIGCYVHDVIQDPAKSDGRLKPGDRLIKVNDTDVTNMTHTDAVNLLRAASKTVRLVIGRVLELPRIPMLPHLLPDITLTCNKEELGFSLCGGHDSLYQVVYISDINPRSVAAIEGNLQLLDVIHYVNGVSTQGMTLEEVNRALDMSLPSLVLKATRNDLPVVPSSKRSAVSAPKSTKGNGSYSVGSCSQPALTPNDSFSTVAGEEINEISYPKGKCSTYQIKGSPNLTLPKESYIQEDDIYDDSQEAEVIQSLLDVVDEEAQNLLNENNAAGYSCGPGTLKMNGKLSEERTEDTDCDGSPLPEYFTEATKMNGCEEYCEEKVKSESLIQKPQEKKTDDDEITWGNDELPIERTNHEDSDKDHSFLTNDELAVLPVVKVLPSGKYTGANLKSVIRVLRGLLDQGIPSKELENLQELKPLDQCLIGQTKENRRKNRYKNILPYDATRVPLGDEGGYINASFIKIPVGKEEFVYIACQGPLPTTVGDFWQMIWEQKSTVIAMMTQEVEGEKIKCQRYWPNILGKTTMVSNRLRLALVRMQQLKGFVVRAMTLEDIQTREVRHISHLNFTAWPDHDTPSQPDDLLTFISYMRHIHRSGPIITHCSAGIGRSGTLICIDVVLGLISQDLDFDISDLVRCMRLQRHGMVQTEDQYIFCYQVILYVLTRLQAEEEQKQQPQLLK

Structure (SMILES) | outcome | AC50
CCOC(=O)C(C)(C)Oc1ccc(Cl)cc1 | inactive | 
CCc1c(C(=O)NN2CCCCC2)nn(-c2ccc(Cl)cc2Cl)c1-c1ccc(Br)cc1 |  | 0.0976 µM (active)
COc1cc(-c2nc(NC(=O)c3cc4cc(C)cc(C)c4n3CC(=O)O)sc2CCC2CCCCC2)c(OC)cc1Cl |  | 6.01 µM (active)
CC1(C)CC(N=C=O)CC(C)(CN=C=O)C1 (configuration not stated) |  | 6.77 µM (active)
CCCc1cc(=O)[nH]c(=S)[nH]1 | inactive | 

The compounds below were run against Tyrosine-protein phosphatase non-receptor type 14 (Homo sapiens) (UniProt Q15678) (assay: NVS_ENZ_hPTPN14: NovaScreen (NVS) Enzymatic Assay for human Protein Tyrosine Phosphatase Non-receptor Type 14 (PTPN14) (AID 2283206)).
Summary of the method: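 Cell-free recombinant human PTPN14 with fluorescent substrate, read 0.5 h after dosing by fluorescence and electrophoretic mobility shift separating substrate from product. Primary screen at 25 uM in duplicate; hits run to 50 uM maximum; loss of signal versus DMSO.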

Structure (SMILES) | outcome
NCCO | inactive
CC(=O)OC/C=C(\C)CCC=C(C)C | inactive
C1CCC(SSC2CCCCC2)CC1 | inactive

These compounds were tested against human Protein Tyrosine Phosphatase Non-receptor Type 4 (PTPN4), PTPN4 (gene 5775) (UniProt P29074) (assay: NVS_ENZ_hPTPN4: NovaScreen (NVS) Enzymatic Assay for human Protein Tyrosine Phosphatase Non-receptor Type 4 (PTPN4) (AID 2283208)).
Summary of the method: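 Cell-free assay of PTPN4 expressed in Sf9 cells, using a fluorescent substrate with product separated by mobility shift; read 1.33 h after dosing. Single-point screen at 25 uM, then concentration-response up to 50 uM. Loss of signal relative to DMSO.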

Structure (SMILES) | outcome
Cc1ccc2ncccc2c1 | inactive
FC(F)(F)C(F)(F)C(F)(F)C(F)(F)C(F)(F)C(F)(F)CCI | inactive
Nc1ccc2c(c1)C(=O)c1ccccc1C2=O | inactive
O=C(OCCCCCOC(=O)c1ccccc1)c1ccccc1 | inactive

What follows are compounds tested against human Protein Tyrosine Phosphatase Non-receptor Type 6 (PTPN6), PTPN6 (gene 5777) (UniProt P29350) (assay: NVS_ENZ_hPTPN6: NovaScreen (NVS) Enzymatic Assay for human Protein Tyrosine Phosphatase Non-receptor Type 6 (PTPN6) (AID 2283210)).
Summary of the method: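 Cell-free assay with recombinant PTPN6 expressed in SF9 cells, fluorescent substrate, product separated from substrate by electrophoretic mobility shift; read 1.33 hours after dosing. Primary screen in duplicate at 25 uM, actives retested in concentration series; DMSO baseline.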

Structure (SMILES) | outcome
O=C(O)Cc1ccccc1Nc1c(Cl)cccc1Cl | inactive
Cc1ccc2ncccc2c1 | inactive
CCc1c(C(=O)NN2CCCCC2)nn(-c2ccc(Cl)cc2Cl)c1-c1ccc(Br)cc1 | inactive
C[C@]12C=CC(=O)C=C1CC[C@@H]1[C@@H]2C(=O)C[C@@]2(C)[C@H]1CC[C@]2(O)C(=O)CO | inactive
Cc1ccc(C)c(C)c1 | inactive
O=[N+]([O-])C(CO)(CO)CO | inactive
COc1ccc(C)cc1N | inactive
Oc1ccc2ccccc2c1N=Nc1ccccc1 | inactive

These compounds were tested against human Protein Tyrosine Phosphatase Receptor Type F (PTPRF), PTPRF (gene 5792) (UniProt P10586) (assay: NVS_ENZ_hPTPRF: NovaScreen (NVS) Enzymatic Assay for human Protein Tyrosine Phosphatase Receptor Type F (PTPRF) (AID 2283213)).
Summary of the method: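 Cell-free fluorescence enzyme assay with recombinant protein and substrate; product separated by electrophoretic mobility shift. Read 1 h after dosing, single 25 uM duplicate screen, then concentration-response up to 50 uM; loss of signal vs DMSO.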

human Protein Tyrosine Phosphatase Receptor Type F (PTPRF), PTPRF (gene 5792), sequence (P10586 whole entry, looked up): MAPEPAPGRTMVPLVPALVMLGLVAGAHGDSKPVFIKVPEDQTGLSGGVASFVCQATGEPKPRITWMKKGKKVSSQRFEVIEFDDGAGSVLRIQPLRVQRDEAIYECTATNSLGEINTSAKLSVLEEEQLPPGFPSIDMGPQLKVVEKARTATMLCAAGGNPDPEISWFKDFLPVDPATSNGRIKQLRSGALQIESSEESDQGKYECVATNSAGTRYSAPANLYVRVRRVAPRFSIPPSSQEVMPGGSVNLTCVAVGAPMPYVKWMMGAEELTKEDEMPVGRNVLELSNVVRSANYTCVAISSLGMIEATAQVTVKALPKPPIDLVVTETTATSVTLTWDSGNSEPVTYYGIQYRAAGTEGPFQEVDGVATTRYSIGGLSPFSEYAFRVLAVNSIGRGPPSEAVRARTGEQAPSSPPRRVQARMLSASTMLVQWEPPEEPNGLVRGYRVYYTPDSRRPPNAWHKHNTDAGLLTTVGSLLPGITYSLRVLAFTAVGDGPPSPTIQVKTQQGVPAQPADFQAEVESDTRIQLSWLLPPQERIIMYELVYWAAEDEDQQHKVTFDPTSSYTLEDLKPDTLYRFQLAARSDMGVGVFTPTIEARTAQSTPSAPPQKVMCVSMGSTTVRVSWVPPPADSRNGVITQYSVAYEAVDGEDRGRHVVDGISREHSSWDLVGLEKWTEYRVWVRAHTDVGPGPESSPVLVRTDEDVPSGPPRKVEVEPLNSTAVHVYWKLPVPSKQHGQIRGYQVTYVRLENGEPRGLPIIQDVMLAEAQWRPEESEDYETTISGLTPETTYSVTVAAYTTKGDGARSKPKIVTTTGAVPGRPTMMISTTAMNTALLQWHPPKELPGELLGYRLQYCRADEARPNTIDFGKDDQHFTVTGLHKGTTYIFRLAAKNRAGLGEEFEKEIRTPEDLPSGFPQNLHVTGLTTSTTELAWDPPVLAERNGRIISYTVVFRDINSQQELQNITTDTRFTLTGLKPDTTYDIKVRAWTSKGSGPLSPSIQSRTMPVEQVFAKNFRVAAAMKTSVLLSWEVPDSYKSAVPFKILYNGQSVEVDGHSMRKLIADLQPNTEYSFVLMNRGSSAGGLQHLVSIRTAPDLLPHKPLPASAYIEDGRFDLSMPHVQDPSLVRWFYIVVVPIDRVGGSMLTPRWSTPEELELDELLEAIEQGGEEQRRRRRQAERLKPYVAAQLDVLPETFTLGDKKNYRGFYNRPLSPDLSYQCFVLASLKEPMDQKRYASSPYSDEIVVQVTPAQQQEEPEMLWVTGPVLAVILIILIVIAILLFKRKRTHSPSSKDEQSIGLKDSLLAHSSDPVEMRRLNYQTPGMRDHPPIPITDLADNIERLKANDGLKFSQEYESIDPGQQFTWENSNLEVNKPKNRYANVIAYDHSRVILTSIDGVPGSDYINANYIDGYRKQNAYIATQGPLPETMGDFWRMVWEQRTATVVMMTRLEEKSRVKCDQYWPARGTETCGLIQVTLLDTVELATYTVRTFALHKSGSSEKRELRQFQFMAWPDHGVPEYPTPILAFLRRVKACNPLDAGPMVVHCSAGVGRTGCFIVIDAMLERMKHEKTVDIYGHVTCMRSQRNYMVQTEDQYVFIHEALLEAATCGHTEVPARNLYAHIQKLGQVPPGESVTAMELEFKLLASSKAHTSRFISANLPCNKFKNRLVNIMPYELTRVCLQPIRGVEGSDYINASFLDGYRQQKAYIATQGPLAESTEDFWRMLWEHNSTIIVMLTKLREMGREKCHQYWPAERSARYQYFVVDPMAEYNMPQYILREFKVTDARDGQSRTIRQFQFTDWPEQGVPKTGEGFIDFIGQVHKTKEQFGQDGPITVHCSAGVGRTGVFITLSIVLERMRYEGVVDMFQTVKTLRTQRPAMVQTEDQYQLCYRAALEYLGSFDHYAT

Structure (SMILES) | outcome
CCc1c(C(=O)NN2CCCCC2)nn(-c2ccc(Cl)cc2Cl)c1-c1ccc(Br)cc1 | inactive
CC(C)c1ccc(C(=O)N=C(N)N)cc1S(C)(=O)=O | inactive
O=C(OCCCCCOC(=O)c1ccccc1)c1ccccc1 | inactive
